Rows were chosen to be rich in hits. Some 2.4% of all compounds tested hit in one or more screens of this group.
Pol kappa inh: blocks human DNA polymerase kappa activity; Q9UBT6; purified Pol kappa, fluorescent DNA synthesis assay, 10 min; Potency, µM (titrated, usually from 107 µM), inactives show top-dose activity, negative = inhibition, hits mostly inhibitors; 400,000 compounds, 0.53% hits; note: % is set by controls: 0 for no effect and ±100 for the full control effect
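Kinetic fluorescence readout at 0 and 10 min followed reaction start with substrate at 50 nM final. Beforehand, enzyme (10 nM Pol kappa) stood 15 min with compound at room temperature; buffer-only wells were negative controls.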
WRN helicase inh: WRN helicase (human) inhibition | Q14191 | WRN helicase unwinding, fluorescent forked duplex, kinetic | Potency, µM (highest dose often 114 µM), for the others: at the highest dose activity change, negative = inhibition, usual class: inhibitors | 360,000 compounds, 0.46% hits | AID 651768; note: % is set by controls: 0 for no effect and ±100 for the full control effect; nearly all actives have a fitted effect of over 55% in size
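Enzyme (20 nM final) and test compound sit together 15 min at room temperature before substrate addition. Substrate is a single-forked duplex oligonucleotide (100 nM) labelled with fluorophore and quencher, with 2 mM ATP; helicase unwinding raises red fluorescence, read kinetically.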
POLB inh: blocks human DNA polymerase beta activity; Potency, µM (doses to about 114 µM), for inactives: at the top dose activity change, negative = inhibition, usual class: inhibitors; Pol beta primer extension/strand displacement, fluorescence kinetic; 340,000 compounds, 1.3% hits; AID 485314; P06746; note: % is set by controls: 0 for no effect and ±100 for the full control effect
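Reaction started by 50 nM substrate onto compound-treated Pol beta (10 nM, 15 min preincubation, room temperature); plates read at 0 min and 10 min. Normalized concentration-effect data fitted by four-parameter Hill equation.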
Pol eta inh: blocks human DNA polymerase eta activity | recombinant Pol eta, fluorescent DNA replication assay | Potency, µM (doses to about 114 µM), inactives show top-dose activity change, negative = inhibition, hits mostly inhibitors | 390,000 compounds, 1.2% hits | Q9Y253 | AID 588591; note: % is set by controls: 0 for no effect and ±100 for the full control effect
Target sequence (Q9Y253 whole entry, looked up): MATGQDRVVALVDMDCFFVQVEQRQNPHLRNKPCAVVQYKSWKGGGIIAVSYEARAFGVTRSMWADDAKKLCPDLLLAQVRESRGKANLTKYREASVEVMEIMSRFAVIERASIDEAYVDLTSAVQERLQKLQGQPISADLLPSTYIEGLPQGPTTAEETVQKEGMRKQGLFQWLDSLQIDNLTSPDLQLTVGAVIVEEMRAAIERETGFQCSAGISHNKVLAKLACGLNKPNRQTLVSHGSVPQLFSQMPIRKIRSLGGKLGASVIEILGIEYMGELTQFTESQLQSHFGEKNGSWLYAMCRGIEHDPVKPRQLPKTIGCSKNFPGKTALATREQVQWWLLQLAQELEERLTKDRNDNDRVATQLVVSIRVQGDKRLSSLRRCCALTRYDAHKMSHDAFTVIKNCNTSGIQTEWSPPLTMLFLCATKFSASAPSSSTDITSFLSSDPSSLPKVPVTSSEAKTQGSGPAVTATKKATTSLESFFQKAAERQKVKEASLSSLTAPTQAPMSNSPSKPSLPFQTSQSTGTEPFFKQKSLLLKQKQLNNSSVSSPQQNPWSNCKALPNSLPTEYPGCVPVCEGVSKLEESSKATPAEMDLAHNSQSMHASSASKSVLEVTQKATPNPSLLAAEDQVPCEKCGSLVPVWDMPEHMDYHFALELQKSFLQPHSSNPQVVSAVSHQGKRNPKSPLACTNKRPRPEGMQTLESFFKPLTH
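Pol eta at 10 nM preincubated with compounds 15 min at room temperature; reaction started with fluorescent substrate (50 nM final) and read kinetically at 0 and 10 min.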
Pol iota inh: inhibitors of human DNA polymerase iota; Q9UNA4; 390,000 compounds, 1% hits; AID 588590; Pol iota fluorescent replication assay, 10 min; Potency, µM (doses to about 115 µM), inactives show at the highest dose activity, negative = inhibition, hits mostly inhibitors
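Fluorescent replication assay read twice, at 0 min and 10 min after adding 50 nM (final) substrate. Enzyme (10 nM) and compounds were first incubated 15 min at room temperature; enzyme-free buffer wells were negative controls.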
FEN1 inh: human FEN1 inhibition | P39748 | Recombinant FEN1 flap cleavage, fluorescence, 15 min | Potency, µM (titrated, usually from 114 µM), without a hit: top-dose activity change, negative = inhibition, usual class: inhibitors | 390,000 compounds, 0.35% hits; note: % is set by controls: 0 for no effect and ±100 for the full control effect; nearly all actives have a fitted effect of over 65% in size
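In this screen, 50 nM flap DNA substrate was added to 10 nM FEN1 pretreated with compound for 15 min at room temperature; cleavage was followed with reads at 0 and 15 min, and Hill fitting gave concentration–response parameters.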
Active calls of the source: *; ? = inconclusive; nt = no result given; ! = a repeat was not active; [ ] = remark or other dose. Calls come from the whole dose curve; as a rule, active = well fitted curve in the direction sought with a large enough effect; inconclusive = small, poorly fitted or top-dose-only effect, or another doubt; inactive = no such curve, though single readings can be large; an effect the other way counts as inactive or inconclusive. Potency is the fitted concentration of half-maximal effect.

SMILES | Pol kappa inh | WRN helicase inh | POLB inh | Pol eta inh | Pol iota inh | FEN1 inh
Cc1cc(OCC(=O)OCC(=O)NC2CCS(=O)(=O)C2)ccc1Cl (configuration not stated) | nt | 4.5% | nt | -9.5% | nt | nt
CCCOc1ccc(-c2nc(SCc3ccccc3)[nH]c(=O)c2C#N)cc1OC | -6.7% | -23.6% | 50.1µM* | -2.5% | 34.8% | -4.6%
O=C(N/N=C/c1ccc(Cl)cc1)c1ccc2c(c1)OCO2 | -5.6% | 0.2%[11.6 µM] | 35.5µM* | 7.3% | 79.4µM* | 2.3%
CCOc1cc(/C=C2/NC(=O)NC2=O)cc(Br)c1OCc1ccc(C(=O)O)cc1 | -1.3% | ? | 25.1µM* | ? | ? | ?
O=c1oc2cc([N+](=O)[O-])ccc2nc1/C=C(O)/C=C/c1ccccc1 | nt | nt | -23.4% | nt | nt | nt
Clc1ccccc1Nc1nc(-c2ccncc2)nc2ccccc12 | -6.2%[60.1 µM] | 4.1%[11.6 µM] | -15.7% | -13.6% | 50.1µM* | -29.8%
COc1ccc(CCNC(=O)Nc2nnc([C@H]3C[C@H](O)[C@@H](CO)O3)s2)cc1OC | nt | 6.8% | nt | nt | nt | nt
O=C(Nc1cccc(Cl)c1)c1cccc(N2C(=O)C3CC=CCC3C2=O)c1 (configuration not stated) | -17.9% | -24.2% | 15.8µM* | -20.9% | ? | 1.6%
O=C(O)COc1cccc(NC(=O)c2ccccc2)c1 | -3.4% | -2.7%[57.1 µM] | 2.3% | 79.4µM* | ? | -0.5%
CCn1c(SCC(=O)Nc2sc3c(c2C(N)=O)CCC(C)C3)nnc1-c1ccco1 (configuration not stated) | ? | ? | 56.2µM* | ? | 22.4µM* | ?
C=CCC1=C/C(=C\c2c(N)n3nc(CC(=O)N4CCCC4)sc3nc2=O)C=C(OC)C1=O | -7.6% | 2.4% | 8.4% | 10.9% | 18.1% | 16.9%
O=C(Nc1ccc2c(c1)CCC2)C1COc2ccccc2O1 (configuration not stated) | -7.3% | -7.8% | 17.8µM* | -6.3% | ? | 0.3%
C/C=C/C=C\C(=O)Nc1cccc(C2=NOC3(C2)C[C@H](C(N)=O)N(C(=O)CC#N)C3)c1 (some centres not stated) | 79.4µM* | 44.7µM* | 50.1µM* | 44.7µM* | 14.1µM* | ?
CC1(C(=O)NC2CCCCCC2)CCN1C(=O)Cc1ccc(-c2ccccc2)cc1 (configuration not stated) | nt | -8.9% | nt | nt | nt | nt
COc1cc2c(NC3CCN(C)CC3)nc(N3CCCCC3)nc2cc1OCCOCCN(C)C | -29.3% | nt | nt | nt | 50.1µM* | ?
CCCCOC(=O)c1ccc(NC2=NS(=O)(=O)c3ccccc32)cc1 | -18.8% | nt | 10.0% | -6.1% | 5.4% | 3.5%
N#Cc1c(-c2ccc(Cl)cc2)cc(-c2cccs2)nc1SCC(=O)O | ? | ? | ? | -16.7% | 17.8µM* | -19.0%
Cc1nn(C(C)C(=O)NC2CCC(C)CC2)c(=O)c2c1sc1ccccc12 (configuration not stated) | -34.2% | nt | ? | nt | 4.1% | ?
Cc1nnc(N/N=C/c2c(Cl)cccc2Cl)n1N | 5.3% | -12.4% | -10.5% | -18.4% | 11.2µM* | 12.0%
O=C(C[C@H]1C/C=C\CC[C@H](Cc2ccc(F)cc2)C(=O)O[C@H](c2ccccc2)CNC1=O)N[C@H](CO)Cc1ccccc1 | -17.8% | -12.8% | nt | -2.7% | -7.3% | -11.5%
COc1cc(NC(=O)CC2C(=O)N(c3ccccc3)C(=O)N2Cc2ccc(F)cc2)cc(OC)c1 (configuration not stated) | -12.2%[60.1 µM] | nt | 11.9% | -12.9% | 7.1% | -6.6%
CC1CCCCC1NC(=O)COC(=O)c1ccc(S(=O)(=O)NCc2ccco2)cc1 (configuration not stated) | ? | -16.2% | ? | ? | ? | -7.2%
CC1(C)OC(=O)C2(Cc3ccc(Cl)cc3N3CCCC32)C(=O)O1 (configuration not stated) | -8.3% | nt | nt | nt | 25.2% | -2.2%
COc1cc2c(NC3CCN(C(C)C)CC3)nc(N3CCCN(C)CC3)nc2cc1OCCCN1CCCC1 | -33.9% | nt | nt | nt | ? | 22.4µM*
COc1ccc(NC(=O)C2CCCN(S(=O)(=O)c3ccc4c(c3)CCCN4C(C)=O)C2)cc1 (configuration not stated) | -16.5% | -3.0% | 4.2% | 19.3% | 79.4µM*! | 14.5%
SMILES | Pol kappa inh | WRN helicase inh | POLB inh | Pol eta inh | Pol iota inh | FEN1 inh
CN1C(=O)Cc2cc(S(=O)(=O)CCC(=O)Nc3ccccc3)ccc21 | -21.0% | nt | 3.1% | 2.5% | 32.8% | 19.6%
N#CC(C#N)=C1C=CC=CN1/C(=C\c1ccco1)C(=O)c1ccc(Cl)cc1 | -19.4% | 22.4µM* | 0.8% | -12.7% | ? | -13.6%
COC(=O)c1nnn(-c2ccc(Br)cc2)c1C(=O)OC | -21.4% | nt | -11.9% | -11.6% | -4.9% | 2.3%
CCNC(=O)CSc1ncnc2sccc12 | -17.3% | -32.4% | ? | 22.4µM* | ? | 4.4%
CCn1c2ccccc2c2cc(NC(=O)COC(=O)c3ccccc3F)ccc21 | -11.7% | -8.7%[57.1 µM] | 24.1% | -15.2% | 22.9% | -4.0%
Cc1cc(C)c2c(=O)n(CC(=O)Nc3ccc(Cl)cc3)sc2n1 | -5.2% | 0.5% | -12.1% | -6.6% | -12.2% | ?
Cc1ccc(NC(=O)Nc2nnc(SCC(=O)N3CCC(C)CC3)s2)cc1 | -4.7%[60.1 µM] | nt | 28.0% | -1.9% | -6.8% | -9.8%
CCOc1ccccc1NC(=O)Cn1c(=O)n(Cc2ccccc2)c(=O)c2c1c1cc(C)ccc1n2C | -8.1% | nt | 23.9% | -13.6% | 8.5% | -5.3%
O=C(Nc1cc(S(=O)(=O)N2CCOCC2)ccc1O)c1ccc(S(=O)(=O)N2CCCCC2)cc1 | 1.1% | 4.1% | nt | -8.7% | 4.5% | 16.0%
O=C(OCc1nnc(-c2ccc([N+](=O)[O-])cc2)o1)C1CC(=O)N(CCc2ccccc2)C1 (configuration not stated) | -14.2% | -29.5% | nt | ? | 79.4µM* | 3.3%
C(#Cc1ccccc1)C[N+]1(CC#Cc2ccccc2)CCCC1 | -0.2% | 1.2% | 46.7% | 0.8% | 23.9% | 1.1%
CCOc1ccccc1NC(=O)C1CCCN(S(=O)(=O)c2ccc3c(c2)CCCN3C(C)=O)C1 (configuration not stated) | -8.2%[60.1 µM] | 15.5% | ? | -13.5% | -6.6% | 15.8%
CN(c1ccccc1)S(=O)(=O)c1ccc2[nH]c(=O)oc2c1 | -28.0% | -35.9% | 50.1µM* | 31.6µM* | 11.2µM* | -3.6%
COc1ccc(CN(C)C(=O)CCNS(=O)(=O)c2ccccc2)c(OC)c1 | nt | 5.9% | nt | 2.3% | nt | nt
Cc1cc2nc(-c3ccc(SCc4ccccn4)nc3)[nH]c2cc1C | -5.8% | ? | ? | -25.7% | 44.7µM* | -18.6%
O=C1c2ccccc2C(=O)C2OC12 (configuration not stated) | nt | nt | 70.8µM* | nt | nt | nt
C[C@H](CO)N1C[C@H](C)[C@H](CN(C)S(=O)(=O)c2cccc(F)c2)Oc2ncc(-c3cccc(C(=O)N(C)C)c3)cc2C1=O | nt | 0.4% | nt | -6.3% | nt | nt
CCN(CC)CCN(C(=O)c1ccco1)c1nc2cc(C)cc(C)c2s1 | -21.2% | nt | 56.2µM* | -3.7% | -23.8% | -6.1%
C[n+]1ccc(C(c2c[nH]c3ccccc23)c2cc[n+](C)c3ccccc23)c2ccccc21 | 79.4µM* | nt | nt | nt | 89.1µM* | 17.8µM*
Cc1nc2cnc(N3CCN(C)CC3)nc2n(Cc2ccc(F)cc2)c1=O | 5.2%[60.1 µM] | nt | nt | nt | nt | nt
O=C(N/N=C/c1c[nH]c2ccccc12)c1sc2ccccc2c1Cl | -19.1% | -15.7% | 0.5% | -11.5% | 139.1% | -22.4%

Assay outcomes as filed in PubChem.
